Bioassay records (PubChem)
This excerpt belongs to a sample that is enriched for hits.
Pf Dd2 growth = qHTS Primary assay for Inhibitors of Plasmodium falciparum Dd2 growth in vitro. P. falciparum Dd2 growth, SYBR Green, 72 h. Potency, µM (doses to about 28.9 µM), without a hit: at the highest dose activity, negative = inhibition, hits mostly inhibitors. 120,000 compounds, 4.3% hits; active = well fitted inhibition curve with a large enough effect;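 note: plate controls were DMSO vehicle for no effect and reference drug for full effect; nearly all actives have a fitted effect of over 65% in size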
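Readout: SYBR Green fluorescence, 485 nm excitation, 535 nm emission, after ~16 h lysis at 37C. Before that, Dd2-infected red cells (2.5% hematocrit) grew 72 h with compound, 29 uM top final concentration.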
Numbers without * were called inactive; i = inactive; [ ] = remark or other dose. Potency is the fitted concentration of half-maximal effect.

SMILES	Pf Dd2 growth
COc1cc(NC(=O)Cn2cnc3sc(C)c(S(=O)(=O)N4CCN(C)CC4)c3c2=O)cc(OC)c1OC	-11%
Cc1cc(C)n(CCC(=O)N2CCC(N3C[C@H](O)C[C@H]3C(=O)NC3CCCCC3)CC2)n1	-24%
COc1ccc(-n2ncc(C(=O)N3CCN(c4ncccn4)CC3)c2C2CCN(C(=O)OC(C)(C)C)CC2)cc1	20%
CCC(Sc1nc2ccccc2c2nc(CCc3c(C)n[nH]c3C)nn12)C(=O)Nc1ccc(F)cc1 (stereo not drawn)	7.9µM*
CNC(=O)C1(C)CN(Cc2ccccc2)Cc2ccc(Nc3ccccc3)nc21 (stereo not drawn)	10µM*
Cc1ccc(N2C[C@]34C=C[C@H](O3)C(C(=O)N(C)Cc3nccs3)C4C2=O)cc1C (stereo partly drawn)	-3%
COc1ccc(Cl)cc1NC(=O)Cn1cnc2sc(C)c(S(=O)(=O)N3CCN(c4ccccc4OC)CC3)c2c1=O	10µM*
CSCCC(=O)N[C@H]1CC[C@H]1NC1CCN(C(=O)c2cnccn2)CC1	-9%
COc1cccc(C(=O)N2CCC3(C2)C(=O)N(CCc2ccccc2)c2ccccc23)c1 (stereo not drawn)	7.9µM*
N=c1n(CCN2CCCCC2)c2ccccc2n1CC(O)COc1ccc(Cl)cc1Cl (stereo not drawn)	1µM*
CCOc1ccc(NC(=O)Cn2nc3n(c2=O)CCCC3)cc1	i
CC(C)C[C@@H]1N[C@H](C(=O)N2CCN(C)CC2)Cc2cn(Cc3ccccn3)c3cccc1c23	i
COc1ccccc1CNc1nc(-c2ccco2)nn1C(=O)c1ccccc1[N+](=O)[O-]	15%
Cc1ccc(S(=O)(=O)N[C@H](C)c2onc(-c3cccnc3)c2C(=O)O)cc1	9%[44.1 µM]
CCN(C(=O)C(NS(=O)(=O)c1cccc2nsnc12)c1ccccc1)c1ccccc1 (stereo not drawn)	-1%
CS(=O)(=O)c1ccc(CN2CCOC[C@H]2c2ncc(-c3ccc(F)cc3F)[nH]2)cc1	-29%[44.1 µM]
Cc1cccc(C(=O)NCC(=O)OCc2cc(=O)n3nc(C4CC4)sc3n2)c1	11%
COc1ccccc1-c1nc(CNC(=O)NC2CCCCC2)c(C)o1	54%
O=C(c1ccc(N2CCC(NCC(c3ccccc3)c3ccccc3)CC2)cc1)N1CCCC(O)C1 (stereo not drawn)	11µM*
Cc1ccccc1Cn1c(SCc2ccc(C(=O)NC3CCCC3)cc2)nc2ccncc21	-10%
CN(CC1CCOC1)C(=O)NCc1ccc(F)cc1 (stereo not drawn)	38%[5.79 µM]
O=C(Nc1ccc(F)cc1)C1CCN(C(=O)c2ncn3c2COC(c2ccc(F)cc2)C3)CC1 (stereo not drawn)	i
N#Cc1cccc(C(=O)NC2CCN(c3cc(-c4ccc(Cl)cc4)[nH]n3)CC2)c1	-7%
CC(=O)c1ccc(C(=O)N[C@H]2COC[C@H]2Cc2cc(C)no2)s1	-9%
COCC(=O)N1CCN(C(=O)c2ccc(N(C)C)cc2)C[C@H]1C(=O)N[C@@H](CC1CCCCC1)C(N)=O	-8%
SMILES	Pf Dd2 growth
Cc1sc2cc(C(=O)NCc3cccnc3)[nH]c2c1CN1CCCCC1	i
O=C(c1ccc(F)cc1)N1CCC2(CC1)CC(N(Cc1ccccc1)C1CC1)CCO2 (stereo not drawn)	-10%
O=C1c2[nH]nc(-c3ccccc3O)c2C(c2cccc(Cl)c2)N1Cc1cccnc1 (stereo not drawn)	i
CC(=O)c1ccc(NC(=O)c2ccc(CN3C(=O)CCn4nc(C)cc43)cc2)cc1	i
O=C(CN1CCN(Cc2ccc(F)cc2Cl)C1=O)NCCc1ccc(Cl)cc1	0%
Cc1cnc(-c2cccnc2)n1CC1CCN(CC2CC2)CC1	-15%
Cc1cccc(N2CCN(C(=O)C3CCN(S(=O)(=O)c4c(C)noc4/C=C/c4ccccc4F)CC3)CC2)c1C	i
CCc1ccc(-c2nc(CSCC(=O)N3CCN(c4ccc(F)cc4)CC3)c(C)o2)cc1	i
N[S+](=O)([O-])c1ccc(C(=O)N2CC(c3ncc4c(-c5ccccc5)nccn34)C2)cc1	i
Nc1nnc(CCNC(=O)[C@H]2CNC[C@H](C(=O)N3CCOCC3)C2)s1	-5%
Cc1ncccc1C(=O)N1CCCN(Cc2ccncc2)C(c2ccccc2)CC(=O)NCC1 (stereo not drawn)	11µM*
C[S+](=O)([O-])N1CCC2(CC1)C(=O)NN=C2c1ccccn1	i
O=C(C1CCOCC1)N1CCCCCCn2c(nnc2-c2ccc(F)cc2)CC1	14%
COc1ccccc1CN1CCc2nc(C(=O)N3CCOCC3)oc2CC1	-6%[44.1 µM]
CC(C)CCC(=O)N1CCC2(CC1)N(C)C(=O)CS2(=O)=O	-4%
CCOc1ccccc1C(=O)NC(C)C(=O)N1CCN(c2ccccn2)CC1 (stereo not drawn)	i
COc1ccc(-c2nc3n(n2)C(c2ccc(O)cc2)C(C(=O)Nc2cccnc2)=C(C)N3)cc1OC (stereo not drawn)	-5%
COc1ccc(C(=O)N2CCC3(CC2)CNC(C(=O)O)C3)cc1Cl (stereo not drawn)	-5%
Cc1ccc(NC(=O)c2oc3ccc(S(=O)(=O)N(C)C4CCCCC4)cc3c2C)c(C)c1	i
CNC(=O)C1CCC(Cn2c(=O)c3sccc3n(CC(=O)N3CCC(C)CC3)c2=O)CC1 (stereo not drawn)	8%
Cn1cc(CN2CCNc3cc(-c4ccccc4)ncc3C2)cn1	i
Cc1nnc2n1C(C)CN(C(=O)CCCn1nnc(-c3ccc(F)cc3)n1)C2 (stereo not drawn)	-5%
COc1ccc(-c2cc(N3CCC(NC(=O)c4ccc(C)c(C)c4)C3)n[nH]2)cc1 (stereo not drawn)	-4%
Cc1cc(NC(=O)Cn2c(-c3cccc(Cl)c3)nc(C)c(CCO)c2=O)no1	-19%
Clc1ccc(CN2CCc3nc(Nc4ccc5c(c4)OCCO5)ncc3C2)cc1	i
SMILES	Pf Dd2 growth
O=C(CN1CCOCC1)N1CCC(N2C(=O)C3(CCCCC3)C2c2ccccc2)CC1 (stereo not drawn)	i
O=c1c2sc3ccccc3c2n(Cc2cccc(F)c2)c(=O)n1CCc1ccccc1	-28%
COc1cc(OC)c(NC(=O)c2ccc3c(Cl)c4c(nc3c2)CCCC4)cc1Cl	14%
Cc1cc(O)c(C(c2ccccc2)N2CCN(C)CC2)c(=O)n1Cc1ccco1 (stereo not drawn)	50%
Cc1c(C(=O)N2CCC(C)CC2)c(S(=O)(=O)N2CCN(c3cccc(Cl)c3)CC2)c(C)n1C	35%
COc1ccc(NC(=O)Cn2c(=O)oc3cc(S(=O)(=O)NC(C)C)ccc32)cc1OC	9%
COc1cc2c(cc1OC)C(COc1ccc3c(C)cc(=O)oc3c1)N(C(=O)c1cccc(C)c1)CC2 (stereo not drawn)	5µM*
CCOc1ccccc1NC(=O)N1CCCCCCN(C)C(=O)CC1	-24%
CCC1=Nc2cc(C(=O)NCCC(C)C)ccc2Sc2ccc(Br)cc21	13µM*
O=C(NCCc1noc(-c2cccnc2)n1)C1(c2ccccc2)CC1	-11%
COc1ccc(Nc2ncc(C(=O)N3CCN(c4ccc(F)cc4)CC3)c3ccccc23)cc1	i
CCOc1ccc(NC(=O)Cn2nc(Cc3cccnc3)c3ccccc3c2=O)cc1	-24%
COc1ccc(S(=O)(=O)c2c(Nc3ccc(C)cc3C)sc(C(=O)c3ccc(F)cc3)c2N)cc1	11µM*
c1cncc(CN2CC[C@H](c3nc4ccccc4[nH]3)C2)c1	-21%[44.1 µM]
C#CCNC(=O)C[C@@H]1C[C@@H](C(C)C)[C@H](CNS(=O)(=O)c2cccc(C#N)c2)C=C1C	11µM*
Cc1cccc(CC(=O)N2CCCC2c2nc(C3CCOCC3)no2)c1 (stereo not drawn)	-10%
Cc1ccc(-c2nc(C(=O)NCc3ccc4c(c3)OCO4)no2)cc1	i
Cc1cccc2sc(N(Cc3cccnc3)C(=O)CCc3ccccc3)nc12	4µM*
CC(C)CCNC(=O)Cn1nc2c(cc1=O)CCCC2	4%
COc1ccc(-n2nc(C3CCN(Cc4ccc(F)cc4)CC3)[nH]c2=O)cc1	i
CC(C)OCCCN1C(=O)c2[nH]nc(-c3ccccc3O)c2C1c1ccccc1F (stereo not drawn)	11µM*
COc1cc(=O)n2c(c1C(=O)Nc1ccc(Cl)cc1)CCCC2	8%
CCC(=O)N1CCc2oc(C)c(C(=O)N(C)C)c2C1	i
